About 1,200 (1.8%) of roughly 65,000 compounds were called active. Many of the other results were omitted from the sample, so actives are more common in it than they were. A number with no mark means an inactive call. Rule as the data show it: active = inhibition above about 50%; inactive = the rest.
Molecular target: Gag-Pol polyprotein (Human immunodeficiency virus type 1 group M subtype B (isolate HXB2)) (UniProt P04585)
Assay: HIV-1 RT RNase H inhibitors, primary screen, biochemical, fluorescence (AID 565)
Settings: RT-RNase H RNA/DNA duplex cleavage, at 10 µM, hits give high values

**Q.** For N#Cc1cccc(CSc2nnc(CCCO)n2-c2ccccc2)c1, which inhibition is on record?
**A.** -5.32%

**Q.** COc1ccc(N(Cc2cc3cc(OC)ccc3[nH]c2=O)S(C)(=O)=O)cc1 was tested. Which inhibition did it give?
**A.** -0.75%

**Q.** With Cc1nc2ccc(C(=O)N3CCSCC3)cc2s1 as the compound, how does the inhibition read?
**A.** -8.86%

**Q.** c1ccc(CCn2nnnc2CN2CCN(C3CCCC3)CC2)cc1 was tested. Which inhibition did it give?
**A.** -0.5%

**Q.** With c1cnn(-c2cc(N3CCOCC3)ncn2)c1 as the compound, how does the inhibition read?
**A.** -2.75%

**Q.** CCCc1nnc(NC(=O)c2cc(OC)cc(OC)c2)s1 was tested. Which inhibition did it give?
**A.** 4.61%

**Q.** With COc1ccc(C(=O)NC(=O)CSc2nnc(-c3ccco3)n2-c2ccccc2)cc1 as the compound, how does the inhibition read?
**A.** -5.53%

**Q.** CCOC(=O)c1sc(NC(=O)c2cc(S(=O)(=O)N3CCOCC3)ccc2C)nc1C was tested. Which inhibition did it give?
**A.** 3.07%

**Q.** CCOc1ccc(NC(=O)N2CCN(CC)CC2)cc1 was tested. Which inhibition did it give?
**A.** -4.55%

**Q.** How did the inhibition turn out when CN1CCN(c2nc3c(c(=O)[nH]c(=O)n3C)n2Cc2cccc3ccccc23)CC1 was run?
**A.** -0.99%

**Q.** With Cc1ccnc(-n2sc3ccccc3c2=O)n1 as the compound, how does the inhibition read?
**A.** 84.5% (active)

**Q.** For COc1c(C)cccc1C(=O)Nc1cc(Cl)ccc1N1CCOCC1, which inhibition is on record?
**A.** -7.75%

**Q.** How did the inhibition turn out when Cc1nnc2sc(-c3ccco3)nn12 was run?
**A.** 4.12%

**Q.** Cc1ccccc1NC(=O)c1ccccc1 was tested. Which inhibition did it give?
**A.** -3.87%

**Q.** How did the inhibition turn out when COc1ccc(OCC(=O)N2CCOCC2)cc1 was run?
**A.** -8.89%

**Q.** For O=c1cc(-c2ccccc2)nc(N2CCCCC2)[nH]1, which inhibition is on record?
**A.** -11.7%

**Q.** With COCC(=O)Nc1nnc(COc2ccccc2)s1 as the compound, how does the inhibition read?
**A.** -3.37%

**Q.** Which inhibition does the source give for COc1ccc(C2C(C#N)=C(N)Oc3n[nH]c(C)c32)cc1CN1CCN(c2ccc(F)cc2)CC1 (stereo not drawn) here?
**A.** -5.93%

**Q.** Which inhibition does the source give for CCOC(=O)c1c(NC(=O)CSc2nnc(Cc3csc(N)n3)n2C)sc(C)c1C here?
**A.** -19.7%

**Q.** How did the inhibition turn out when C/C(=N\O)C1(C)N(O)C(C)(C)C(c2ccc(Br)cc2)=[N+]1[O-] (stereo not drawn) was run?
**A.** -4.23%

**Q.** Which inhibition does the source give for CCN(C(=O)CSc1ncn[nH]1)c1cccc2ccccc12 here?
**A.** -10.7%

**Q.** With CCOC(=O)N1CCC(NC(=O)c2cnn3ccccc23)CC1 as the compound, how does the inhibition read?
**A.** -4.53%

**Q.** With COCCN(C(=O)CCC(=O)Nc1ccccn1)C(C(=O)NCCC(C)C)c1ccc(OC)cc1 (stereo not drawn) as the compound, how does the inhibition read?
**A.** 3.89%

**Q.** For CC(C)(C)c1ccc(C(=O)CSc2ncn[nH]2)cc1, which inhibition is on record?
**A.** 82.3% (active)

**Q.** With CNC(=O)CN1C(=O)c2ccccc2S1(=O)=O as the compound, how does the inhibition read?
**A.** 4.74%

**Q.** How did the inhibition turn out when CCN(CC)CCCNC(=O)c1cc(-c2cccc(Cl)c2)on1 was run?
**A.** -16%

**Q.** Which inhibition does the source give for CCOc1ccccc1/C=c1\sc2nc(-c3ccco3)nn2c1=O here?
**A.** 33.7%

**Q.** O=c1c2ccccc2nnn1CSc1nc2sc3c(c2c(=O)n1CC1CCCO1)CCC3 (stereo not drawn) was tested. Which inhibition did it give?
**A.** -3.16%

**Q.** CCOC(=O)CSc1nc2c(sc(=S)n2CCc2ccccc2)c(=O)n1Cc1ccco1 was tested. Which inhibition did it give?
**A.** 60.1% (active)

**Q.** For Cc1nc2nc(CSc3nc4ccccc4s3)cc(=O)n2[nH]1, which inhibition is on record?
**A.** 4.18%

**Q.** For CC1(C)CC(=O)C2=C(C1)NCN(CCCN1CCOCC1)C2, which inhibition is on record?
**A.** -6.75%

**Q.** How did the inhibition turn out when CCC(C)(C)NC(=O)C(c1cccn1C)N(Cc1ccc(C)cc1)C(=O)Cn1nnc2ccccc21 (stereo not drawn) was run?
**A.** 50.2% (active)

**Q.** Which inhibition does the source give for Cc1ccc2[nH]c3c(c2c1)CN(C(=O)CN1CCN(c2ccccc2)CC1)CC3 here?
**A.** -8.5%

**Q.** How did the inhibition turn out when Cc1ccc(Cn2nnc3c(=O)n(CC(=O)N4CCCCC4)cnc32)cc1 was run?
**A.** -6.24%

**Q.** For CCN1CCc2c(C#N)c(NCc3ccccc3)nc(NCCO)c2C1, which inhibition is on record?
**A.** 10.1%

**Q.** For CCCOC(=O)Nc1ccccc1C(N)=O, which inhibition is on record?
**A.** -29.1%

**Q.** How did the inhibition turn out when CCc1c(C)[nH]c(=S)c(C#N)c1C was run?
**A.** 84.3% (active)

**Q.** Which inhibition does the source give for CCOC(=O)c1sc(/N=C/Nc2nc(C)c(C(=O)OCC)s2)nc1C here?
**A.** 66.5% (active)

**Q.** For CCc1ccc2oc(-c3ccc(N)cc3)nc2c1, which inhibition is on record?
**A.** -12.6%

**Q.** CCCCC(=O)N(c1ccc(OC)cc1)C1C=CS(=O)(=O)C1 (stereo not drawn) was tested. Which inhibition did it give?
**A.** -0.43%

**Q.** Which inhibition does the source give for COCCCNC(=O)COc1cc(C)c(Cl)c(C)c1 here?
**A.** -96.5%

**Q.** Which inhibition does the source give for COc1nc(OC)nc(N(C)CCO)n1 here?
**A.** -8.92%

**Q.** How did the inhibition turn out when Cc1cc(C)c2c(n1)nn1c(-n3ccnc3)cc(C)nc21 was run?
**A.** -11.4%

**Q.** For CCCC(=O)N1CCc2[nH]c3ccccc3c2C1, which inhibition is on record?
**A.** 51.2% (active)

**Q.** How did the inhibition turn out when O=C(CSc1nnc(Cn2cnc3ccccc32)o1)c1ccccc1 was run?
**A.** -18.7%

**Q.** With CCN(CC)S(=O)(=O)c1ccc2nc(COC(=O)c3n[nH]c4ccccc34)[nH]c2c1 as the compound, how does the inhibition read?
**A.** 55.6% (active)

**Q.** With CCCCCn1c(SCCC(C)C)nc2c1c(=O)[nH]c(=O)n2C as the compound, how does the inhibition read?
**A.** 54.8% (active)

**Q.** For O=C(Cn1nnc(-c2ccccc2)n1)NCc1ccc2c(c1)OCO2, which inhibition is on record?
**A.** -23.7%

Source: PubChem BioAssay AID565 (University of Pittsburgh Molecular Library Screening Center, 2006)
